Screening results deposited in PubChem BioAssay by National Center for Advancing Translational Sciences (NCATS).
An excerpt weighted towards active compounds, which were near 2.4% of everything screened.
Pol kappa inh – qHTS for Inhibitors of Polymerase Kappa; purified Pol kappa, fluorescent DNA synthesis assay, 10 min; Potency, µM (series often up to 107 µM), without a hit: at the top dose activity, negative = inhibition, usual class: inhibitors; actives 0.53% (n = 400,000); DNA polymerase kappa (Homo sapiens), Q9UBT6; note: % is set by controls: 0 for no effect and ±100 for the full control effect
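10 nM Pol kappa preincubated 15 min at room temperature with compounds, then reaction started with substrate at 50 nM final. Fluorescence read kinetically at 0 and 10 min; buffer-only wells served as negative control.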
Pol iota inh – qHTS for Inhibitors of Polymerase Iota | actives 1% (n = 390,000) | DNA polymerase iota (Homo sapiens), Q9UNA4 | Potency, µM (titrated, usually from 115 µM), inactives show top-dose activity, negative = inhibition, usual class: inhibitors | Pol iota fluorescent replication assay, 10 min
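Fluorescent replication assay read twice, at 0 min and 10 min after adding 50 nM (final) substrate. Enzyme (10 nM) and compounds were first incubated 15 min at room temperature; enzyme-free buffer wells were negative controls.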
Pol eta inh – qHTS for Inhibitors of Polymerase Eta; recombinant Pol eta, fluorescent DNA replication assay; Potency, µM (doses to about 114 µM), for the others: top-dose activity change, negative = inhibition, most hits filed as inhibitors; actives 1.2% (n = 390,000); note: % is set by controls: 0 for no effect and ±100 for the full control effect
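Pol eta at 10 nM preincubated with compounds 15 min at room temperature; reaction started with fluorescent substrate (50 nM final) and read kinetically at 0 and 10 min.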
FEN1 inhibitor – qHTS Assay for the Inhibitors of Human Flap endonuclease 1 (FEN1). Recombinant FEN1 flap cleavage, fluorescence, 15 min. Potency, µM (highest dose often 114 µM), without a hit: at the highest dose activity change, negative = inhibition, actives largely listed as inhibitors. actives 0.35% (n = 390,000); note: % is set by controls: 0 for no effect and ±100 for the full control effect; nearly all actives have a fitted effect of over 65% in size
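Quantitative HTS format: each compound was titrated, incubated with 10 nM nuclease for 15 min at room temperature, then challenged with flap substrate at 50 nM final. Signal change over 15 min gave concentration–effect curves.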
WRN helicase inh – qHTS for Inhibitors of WRN Helicase. WRN helicase unwinding, fluorescent forked duplex, kinetic. Bifunctional 3'-5' exonuclease/ATP-dependent helicase WRN (Homo sapiens), Q14191. actives 0.46% (n = 360,000). Potency, µM (highest dose often 114 µM), for the others: at the highest dose activity change, negative = inhibition, most hits filed as inhibitors; note: % is set by controls: 0 for no effect and ±100 for the full control effect; nearly all actives have a fitted effect of over 55% in size
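Fluorescence dequenching readout, ex 525 nm/em 598 nm, kinetic mode: forked duplex DNA (100 nM final) with adjacent fluorophore and quencher unwound by WRN (20 nM final) with 2 mM ATP. Compound preincubation 15 min, room temperature.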
Pol beta inh – qHTS Assay for Inhibitors of DNA Polymerase Beta; P06746; Pol beta primer extension/strand displacement, fluorescence kinetic; Potency, µM (doses to about 114 µM), for inactives: top-dose activity change, negative = inhibition, hits mostly inhibitors; actives 1.3% (n = 340,000); AID 485314, 2010; note: % is set by controls: 0 for no effect and ±100 for the full control effect
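Human Pol beta at 10 nM; strand-displacement substrate 50 nM final. Compound exposure 15 min at room temperature before start, reaction 10 min at room temperature.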
Active calls of the source: *; ? = inconclusive; . = no result given; ! = not confirmed by another sample; [ ] = remark or other dose. Calls come from the whole dose curve; as a rule, active = well fitted curve in the direction sought with a large enough effect; inconclusive = small, poorly fitted or top-dose-only effect, or another doubt; inactive = no such curve, though single readings can be large; an effect the other way counts as inactive or inconclusive. Potency is the fitted concentration of half-maximal effect.

SMILES | Pol kappa inh | Pol iota inh | Pol eta inh | FEN1 inhibitor | WRN helicase inh | Pol beta inh
CCOc1ccc(C2Nc3cccc4cccc(c34)N2)cc1OC | 1.1% | ? | ? | 10.2% | -9.6% | -17.8%
CN1C2C=C3C(C#N)=C(N)C(C#N)(C#N)[C@@H](c4cccc(F)c4)[C@@H]3C1CC2 (stereo partly drawn) | -6.7% | 20µM* | -10.9% | -2.3% | -4.2%[57.1 µM] | 43.7%
CCCc1ccc(OCc2nc(-c3ccc(NC(=O)c4ccco4)cc3)no2)cc1 | -3.5% | ? | -9.8% | 6.4% | -10.4% | 35.5µM*
C=CCNC(=O)c1ccccc1NC(=O)Nc1ccccc1 | -8.0% | 89.1µM* | -10.3% | -8.3% | -5.9% | -2.8%
O=C(COc1ccc(/C=N/NC(=O)c2ccncc2)cc1)Nc1ccccc1 | -7.4% | 10.4% | -11.7% | 0.6% | -21.4% | ?
COc1ccc(-c2nn(-c3ccc(F)cc3F)c3c2cnc2ccc(F)cc23)cc1 | 2.0%[60.1 µM] | ? | -12.9% | 6.2% | . | -1.9%
O=C1N=C(N2CCN(c3ccccc3)CC2)S/C1=C\c1ccco1 | -19.5%[60.1 µM] | 44.7µM* | ? | 1.5% | -8.1% | 12.6µM*
CS[C@@H]1SC[C@H]2C(=O)N(C)C(C(C)C)C(=O)OC[C@@H](NC(=O)c3cnc4ccccc4n3)C(=O)N[C@@H](C)C(=O)N(C)[C@H]1C(=O)N(C)C(C(C)C)C(=O)OC[C@@H](NC(=O)c1cnc3ccccc3n1)C(=O)N[C@@H](C)C(=O)N2C (stereo partly drawn) | 21.2µM* | . | . | . | . | .
CCOC(=O)c1c(NC(=O)c2nc(S(C)(=O)=O)ncc2Cl)sc(C(C)=O)c1C | 4.4% | 1.7% | 79.4µM* | 9.6% | . | -1.7%
Cc1cccc(N(C)c2nc3ccccc3c3nnc(C)n23)c1 | 2.6% | 40.4% | -17.3% | 3.1% | . | 1.0%
Cc1cc(C)c2nc(-c3ccccn3)cc(C(=O)Nc3ccc(S(=O)(=O)Nc4cc(C)on4)cc3)c2c1 | ? | ? | 28.2µM* | ? | 56.2µM* | 50.1µM*
CCCCn1cc(S(=O)(=O)c2ccccc2)c(=O)c2cc(F)c(N3CCN(CCC)CC3)cc21 | -9.6% | -19.0% | -13.3% | 5.7% | . | -0.1%
CC(=O)c1ccc(-c2ccc(C3C4C=CCCC4(C)C(=O)N3Cc3ccccc3)c(F)c2)cc1 (stereo not drawn) | -4.1% | 24.6% | . | 4.1% | . | .
COc1ccc(Cl)cc1C(=O)NCCN(C)C | -23.4% | 9.5% | 6.7% | -3.2% | -8.0% | 14.3%
COc1cc(/C=N/Nc2ccc(C(=O)O)cc2)cc(OC)c1OC | 7.8% | 50.6% | -6.0% | -5.8% | -5.3% | 13.7%
COc1cc(OC)c(/C=C/c2nc3ccccc3o2)c(OC)c1 | -2.1% | 7.7% | . | -22.1% | . | .
O=C(Cn1ncc2c3ccccc3n(Cc3cccc(Cl)c3)c2c1=O)NC1CCCCCC1 | -14.8% | ? | ? | 1.4% | . | 12.6µM*
COc1ccc(CN2C(=O)C(NC(=O)c3ccccc3C)(C(F)(F)F)N=C2c2ccccc2)cc1 (stereo not drawn) | -4.8% | 1.9% | -12.7% | 0.3% | . | -7.2%
COc1cc2c(cc1/C=C1/NC(=O)N(CC(=O)Nc3ccccc3)C1=O)OCO2 | -16.3% | -28.3% | -3.3% | -1.0% | -13.9%[57.1 µM] | 10.6%
CC(C)c1ccc(OCC(=O)NCC(c2ccc(Cl)cc2)N2CCOCC2)cc1 (stereo not drawn) | -12.5% | 36.0% | -27.1% | -21.2% | . | 5.6%
CN(Cc1cnc2nc(N)nc(N)c2n1)c1ccc(C(=O)N[C@@H](CCC(=O)O)C(=O)O)cc1 | ? | 31.6µM*! | 31.6µM*! | ? | -11.4% | 39.8µM*
COc1ccc(Br)cc1CNc1ccc(O)cc1 | -11.3% | 2.82µM* | 6.5% | -11.9% | -12.4%[57.1 µM] | 3.4%
O=C(O)CSc1nnc(SCc2cccc3ccccc23)s1 | -5.3% | 6.3% | -16.1% | -0.8% | 2.5% | 89.1µM*
COc1cc(OC)c(/C=C2\SC(=O)N(CC(=O)Nc3ccccc3F)C2=O)c(OC)c1 | -6.3% | 8.4% | -6.8% | -1.5% | 1.9% | 28.7%
COc1cccc(Nc2ccccc2C(=O)O)c1 | -8.7% | 51.0% | -1.1% | -0.9% | -17.1% | -6.2%
SMILES | Pol kappa inh | Pol iota inh | Pol eta inh | FEN1 inhibitor | WRN helicase inh | Pol beta inh
Nc1ncnc2c1nc(Sc1ccc(Cl)cc1)n2[C@H]1O[C@@H]2COP(=O)(O)O[C@H]2[C@@H]1O | . | -5.7%[58.9 µM] | 1.2%[57.1 µM] | . | . | -2.3%[57.1 µM]
Cc1cc(C)cc(OCC(=O)NCc2nc(-c3ccccc3)no2)c1 | -10.3% | 89.1µM* | -7.7% | -5.1% | -6.0% | -29.5%
COc1ccc(C(=O)COC(=O)c2ccccc2O)c(OC)c1 | ? | 28.2µM* | 25.1µM* | -13.9% | -23.6% | .
Cc1ccc2scc(N3CCCCC3)c(=O)c2c1 | -6.1%[60.1 µM] | -3.0% | -16.8% | -6.9% | . | 16.9%
COc1ccc(OC)c(/C=C/c2cc3ccccc3cn2)c1 | -11.5% | -23.2% | . | ? | . | .
O=C(O)CN1C(=O)/C(=C/C=C/c2ccccc2)SC1=S | -38.6% | ? | -22.2% | -0.6% | -1.2% | -22.6%
COc1ccc(-c2ccnc3cc(C(=O)O)nn23)cc1 | -6.0% | 56.7% | 0.3% | 10.9% | -14.8% | 107.4%
C#CCOCCOCCOCCNc1nc(N2CCN(C(=O)CCCCCCCCCCNC(=O)[C@H]([C@@H](C)CC)n3cc(CCCCN=C(N)N)nn3)CC2)nc(N2CCN(C(=O)CCCCCCCCCCNC(=O)[C@@H]([C@H](C)O)n3cc(C)nn3)CC2)n1 | ? | ? | ? | 25.1µM* | 56.2µM* | .
Cc1ccc(S(=O)(=O)N2CCN(c3nc(-c4ccc(CN5CCNCC5)s4)nc4ccccc34)CC2)cc1 | -7.1% | -13.5% | . | 0.5% | . | .
O=C1CCCC2=C1C(c1ccc(O)c(O)c1)Nc1ccc3ccccc3c12 (stereo not drawn) | ? | 79.4µM* | ? | -7.8% | -19.7% | .
N#C/C(=C\c1ccc(-c2ccccc2C(=O)O)o1)c1nc2ccccc2[nH]1 | -23.1% | 35.7% | ? | ? | 56.2µM* | -21.3%
Cc1ccc(C(=O)O/N=C(\N)c2ccc(Br)cc2)cc1 | -22.8% | 89.1µM* | -21.9% | -5.5% | -2.0%[57.1 µM] | ?
COc1ccc(-n2nnnc2SCC(=O)Nc2ccc3c(c2)OCCO3)cc1OC | -5.6% | 50.1µM* | ? | -3.4% | -19.3% | -1.2%
COc1cccc(/C=C2\Oc3cc(OCC(=O)N4CCC[C@H]4C(=O)O)ccc3C2=O)c1 | -3.8% | 1.4% | 44.7µM* | ? | -9.9%[11.6 µM] | -1.8%
O=C(/C=C/c1ccc(Br)cc1)NC(=O)c1ccccc1O | -0.2% | 55.9% | -18.4% | 5.5% | -32.9% | 31.6µM*
C=C(/C=C/c1ccc(N(C)C)cc1)c1nc2ccccc2s1 | ? | ? | . | 25.1µM* | . | .
